Data reported in ChEMBL document CHEMBL3988442, “University of Dundee, Small-Polar-MMV Screening Library” (2021).
For some of these results: Potency and affinity values are given separately.

Experiments:
Design in all cases: scale not given: direction of the effect not stated beside the values
[1] = molecular target: Protein translocase subunit SecA (Escherichia coli (strain K12)) (UniProt P10408); experiment: Assay to Identify E. coli SecA ATPase Inhibitors; type: functional; settings: 30 µM
[2] = molecular target: T1, Ubiquitin-activating enzyme e1, putative (Leishmania donovani (strain BPK282A1)) (UniProt E9BSI1); experiment: Leishmania donovani Ubiquitin Activating Enzyme (LdE1); type: functional; settings: 30 µM
T1 sequence (whole entry): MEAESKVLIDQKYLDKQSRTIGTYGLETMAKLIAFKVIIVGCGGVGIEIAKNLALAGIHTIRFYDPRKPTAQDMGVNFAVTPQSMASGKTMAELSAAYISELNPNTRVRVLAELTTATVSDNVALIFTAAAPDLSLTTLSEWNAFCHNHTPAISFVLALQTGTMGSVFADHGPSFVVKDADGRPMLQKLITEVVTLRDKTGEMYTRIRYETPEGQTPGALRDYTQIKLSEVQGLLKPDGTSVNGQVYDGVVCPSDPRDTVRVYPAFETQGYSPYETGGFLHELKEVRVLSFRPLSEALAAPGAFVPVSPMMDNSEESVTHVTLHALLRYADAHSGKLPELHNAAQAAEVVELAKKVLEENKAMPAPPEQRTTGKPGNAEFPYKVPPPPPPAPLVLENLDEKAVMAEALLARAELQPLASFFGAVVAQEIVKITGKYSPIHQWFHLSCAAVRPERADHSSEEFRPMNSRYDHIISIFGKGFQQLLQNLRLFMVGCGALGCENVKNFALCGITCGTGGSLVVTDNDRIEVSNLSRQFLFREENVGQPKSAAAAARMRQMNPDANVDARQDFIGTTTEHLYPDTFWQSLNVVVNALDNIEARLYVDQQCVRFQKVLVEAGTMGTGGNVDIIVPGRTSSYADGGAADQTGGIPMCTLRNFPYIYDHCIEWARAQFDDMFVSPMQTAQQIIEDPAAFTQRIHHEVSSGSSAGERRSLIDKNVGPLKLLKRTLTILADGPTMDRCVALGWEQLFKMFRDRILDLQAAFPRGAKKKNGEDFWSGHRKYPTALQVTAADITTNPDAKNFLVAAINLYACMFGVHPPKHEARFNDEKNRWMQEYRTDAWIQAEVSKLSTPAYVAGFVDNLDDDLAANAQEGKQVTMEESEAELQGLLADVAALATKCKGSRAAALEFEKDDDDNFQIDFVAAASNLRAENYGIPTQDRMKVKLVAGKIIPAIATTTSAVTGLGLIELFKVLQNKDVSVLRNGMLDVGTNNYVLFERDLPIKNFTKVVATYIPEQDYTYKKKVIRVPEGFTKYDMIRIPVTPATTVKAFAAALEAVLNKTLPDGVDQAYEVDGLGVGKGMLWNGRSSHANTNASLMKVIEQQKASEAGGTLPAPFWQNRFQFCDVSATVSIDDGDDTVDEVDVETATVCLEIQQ

[3] = molecular target: AMP-activated protein kinase, AMPK (Homo sapiens) (UniProt P54646+O43741+P54619+Q9UGJ0+Q9Y478+Q13131+Q9UGI9); experiment: AMP-dependent Kinase enzyme assay. An in vitro enzyme assay that detects ADP turnover that is directly proportional to AMPK activity. This uses naive AMPK that is activated during the assay with MK-8722; type: functional; settings: 30 µM
[4] = molecular target: Sialic acid-binding Ig-like lectin 9 (Homo sapiens) (UniProt Q9Y336); experiment: Hs-Siglec9 ALPHAscreen SOP 20170721; settings: 10 µM
Sequence of Sialic acid-binding Ig-like lectin 9 (Homo sapiens) (Q9Y336 whole entry): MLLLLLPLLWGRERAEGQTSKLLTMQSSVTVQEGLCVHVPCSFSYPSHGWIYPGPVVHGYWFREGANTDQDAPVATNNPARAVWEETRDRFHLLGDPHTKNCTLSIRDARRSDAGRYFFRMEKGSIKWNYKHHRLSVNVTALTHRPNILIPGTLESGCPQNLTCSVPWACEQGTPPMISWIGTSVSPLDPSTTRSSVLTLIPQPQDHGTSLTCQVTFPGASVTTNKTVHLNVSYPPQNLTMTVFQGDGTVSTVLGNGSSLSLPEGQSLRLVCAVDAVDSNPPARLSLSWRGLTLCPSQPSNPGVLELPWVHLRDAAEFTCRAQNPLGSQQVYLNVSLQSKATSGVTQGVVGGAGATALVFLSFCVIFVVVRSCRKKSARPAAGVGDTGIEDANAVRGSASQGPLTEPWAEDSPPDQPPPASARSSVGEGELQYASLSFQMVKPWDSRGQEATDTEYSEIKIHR

Trypanosoma cruzi = experiment: Trypanosoma cruzi phosphomannomutase and mannose-1-phosphate guanylyltransferase assay; type: functional; settings: 10 µM
[5] = molecular target: T2, Arginase-2, mitochondrial (Homo sapiens) (UniProt P78540); experiment: in vitro enzyme assay to detect the production of urea directly proportional to the activity of Arginase II; type: functional; settings: 33.3 µM; further: in the data most compounds retested in dose-response had high values
T2 sequence (whole entry): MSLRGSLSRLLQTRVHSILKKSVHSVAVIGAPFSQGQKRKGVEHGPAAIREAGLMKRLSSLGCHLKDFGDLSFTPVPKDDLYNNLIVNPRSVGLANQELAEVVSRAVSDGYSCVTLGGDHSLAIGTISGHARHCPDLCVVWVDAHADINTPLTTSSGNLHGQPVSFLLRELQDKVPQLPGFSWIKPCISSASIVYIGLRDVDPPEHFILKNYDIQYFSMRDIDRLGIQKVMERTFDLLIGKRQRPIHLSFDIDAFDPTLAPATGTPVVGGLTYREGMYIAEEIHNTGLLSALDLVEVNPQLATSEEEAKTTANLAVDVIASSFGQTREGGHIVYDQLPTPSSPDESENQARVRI

[6] = molecular target: T3, Proteasome subunit beta (Trypanosoma cruzi) (UniProt O96673); experiment: Trypanosoma cruzi proteasome chymotrypsin-like activity (TcProtChymo) assay.; further: in the data most compounds retested in dose-response had high values; type: functional; settings: 9.37 µM
T3 sequence (whole entry): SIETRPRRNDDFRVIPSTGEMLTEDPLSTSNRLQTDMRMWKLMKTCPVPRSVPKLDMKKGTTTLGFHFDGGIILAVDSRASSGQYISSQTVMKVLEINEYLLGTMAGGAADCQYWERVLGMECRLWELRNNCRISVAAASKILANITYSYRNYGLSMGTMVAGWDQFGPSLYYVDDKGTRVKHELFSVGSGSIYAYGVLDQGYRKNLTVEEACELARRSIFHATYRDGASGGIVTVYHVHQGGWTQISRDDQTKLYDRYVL

Homo sapiens = species on record: Homo sapiens; experiment: To identify inhibition of the IFN signalling (Jak-Stat) pathway via expression of an eGFP reporter gene under the control of an IFN-stimulated response element (ISRE) containing MxA promoter.; type: functional; settings: 30 µM
[7] = molecular target: T4, Tyrosyl-tRNA synthetase, putative (Trypanosoma cruzi (strain CL Brener)) (UniProt Q4DSP6); experiment: Trypanosoma cruzi tyrosyl tRNA synthetase (TcYRS) _High Tyrosine SOP; type: functional; settings: 30 µM; further: in the data most compounds retested in dose-response had high values
T4 sequence (whole entry): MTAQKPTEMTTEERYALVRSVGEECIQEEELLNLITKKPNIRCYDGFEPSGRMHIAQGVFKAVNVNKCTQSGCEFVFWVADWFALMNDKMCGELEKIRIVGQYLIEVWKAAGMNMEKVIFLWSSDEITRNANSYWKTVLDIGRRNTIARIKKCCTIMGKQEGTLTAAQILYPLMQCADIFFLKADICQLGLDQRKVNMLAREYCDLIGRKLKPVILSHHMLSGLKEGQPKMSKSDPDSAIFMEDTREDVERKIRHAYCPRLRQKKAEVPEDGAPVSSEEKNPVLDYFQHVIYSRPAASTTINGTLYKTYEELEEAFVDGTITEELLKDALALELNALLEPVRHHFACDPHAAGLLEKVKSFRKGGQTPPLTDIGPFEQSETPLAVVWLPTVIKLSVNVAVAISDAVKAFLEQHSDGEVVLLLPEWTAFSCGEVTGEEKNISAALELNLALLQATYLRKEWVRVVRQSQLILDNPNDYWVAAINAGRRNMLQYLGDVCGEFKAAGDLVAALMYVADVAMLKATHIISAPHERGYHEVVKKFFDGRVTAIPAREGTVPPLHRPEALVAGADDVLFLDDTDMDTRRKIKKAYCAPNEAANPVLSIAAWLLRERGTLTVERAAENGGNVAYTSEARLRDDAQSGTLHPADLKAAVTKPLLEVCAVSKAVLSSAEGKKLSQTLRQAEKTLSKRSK

[8] = molecular target: T4, Tyrosyl-tRNA synthetase, putative (Trypanosoma cruzi (strain CL Brener)); experiment: Trypanosoma cruzi tyrosyl tRNA synthetase (TcYRS) SOP; type: functional; settings: 30 µM
[9] = molecular target: Chromo domain-containing protein 1 (Saccharomyces cerevisiae (strain ATCC 204508 / S288c) (Baker's yeast)) (UniProt P32657); experiment: ScCHD-1 Enzyme Inhibition Assay; type: functional; settings: 30 µM; further: in the data most compounds retested in dose-response had high values
Sequence of Chromo domain-containing protein 1 (Saccharomyces cerevisiae (strain ATCC 204508 / S288c) (Baker's yeast)) (P32657 whole entry, the tested form may be a part): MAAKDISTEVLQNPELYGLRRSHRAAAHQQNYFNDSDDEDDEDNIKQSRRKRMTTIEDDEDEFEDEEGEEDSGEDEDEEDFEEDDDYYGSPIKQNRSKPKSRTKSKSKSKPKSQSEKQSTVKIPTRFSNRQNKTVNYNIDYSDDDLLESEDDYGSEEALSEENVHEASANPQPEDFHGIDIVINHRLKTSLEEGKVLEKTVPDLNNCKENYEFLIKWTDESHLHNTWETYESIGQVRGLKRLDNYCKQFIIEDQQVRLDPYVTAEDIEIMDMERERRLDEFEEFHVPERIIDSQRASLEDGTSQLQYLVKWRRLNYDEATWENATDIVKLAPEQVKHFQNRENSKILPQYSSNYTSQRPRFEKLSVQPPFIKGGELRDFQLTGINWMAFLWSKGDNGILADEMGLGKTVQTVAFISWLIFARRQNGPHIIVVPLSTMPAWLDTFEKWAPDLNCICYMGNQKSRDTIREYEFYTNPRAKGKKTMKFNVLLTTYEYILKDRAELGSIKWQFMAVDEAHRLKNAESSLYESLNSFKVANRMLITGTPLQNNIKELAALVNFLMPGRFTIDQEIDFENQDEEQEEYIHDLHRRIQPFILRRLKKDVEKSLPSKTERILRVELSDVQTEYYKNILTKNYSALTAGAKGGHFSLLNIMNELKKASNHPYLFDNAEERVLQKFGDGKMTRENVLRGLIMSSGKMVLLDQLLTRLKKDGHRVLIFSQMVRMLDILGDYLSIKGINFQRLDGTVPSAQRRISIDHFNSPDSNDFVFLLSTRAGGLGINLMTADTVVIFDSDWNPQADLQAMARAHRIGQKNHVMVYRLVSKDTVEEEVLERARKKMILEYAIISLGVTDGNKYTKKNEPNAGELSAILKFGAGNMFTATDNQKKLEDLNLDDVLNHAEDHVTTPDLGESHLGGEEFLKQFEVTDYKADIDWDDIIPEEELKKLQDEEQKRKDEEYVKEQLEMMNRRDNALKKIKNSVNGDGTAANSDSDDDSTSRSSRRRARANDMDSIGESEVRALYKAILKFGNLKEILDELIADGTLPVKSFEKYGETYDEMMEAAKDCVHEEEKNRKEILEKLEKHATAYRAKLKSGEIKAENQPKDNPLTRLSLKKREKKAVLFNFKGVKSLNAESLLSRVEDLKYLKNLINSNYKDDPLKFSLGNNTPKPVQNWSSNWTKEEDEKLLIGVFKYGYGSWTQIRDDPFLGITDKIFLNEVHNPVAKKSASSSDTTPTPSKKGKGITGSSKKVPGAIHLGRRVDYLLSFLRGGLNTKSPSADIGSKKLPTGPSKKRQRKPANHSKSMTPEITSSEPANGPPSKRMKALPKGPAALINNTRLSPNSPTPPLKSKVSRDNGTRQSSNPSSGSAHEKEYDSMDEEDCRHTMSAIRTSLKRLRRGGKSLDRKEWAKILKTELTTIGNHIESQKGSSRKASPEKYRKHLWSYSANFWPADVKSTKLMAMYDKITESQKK

Sequence of Protein translocase subunit SecA (Escherichia coli (strain K12)) (P10408 whole entry): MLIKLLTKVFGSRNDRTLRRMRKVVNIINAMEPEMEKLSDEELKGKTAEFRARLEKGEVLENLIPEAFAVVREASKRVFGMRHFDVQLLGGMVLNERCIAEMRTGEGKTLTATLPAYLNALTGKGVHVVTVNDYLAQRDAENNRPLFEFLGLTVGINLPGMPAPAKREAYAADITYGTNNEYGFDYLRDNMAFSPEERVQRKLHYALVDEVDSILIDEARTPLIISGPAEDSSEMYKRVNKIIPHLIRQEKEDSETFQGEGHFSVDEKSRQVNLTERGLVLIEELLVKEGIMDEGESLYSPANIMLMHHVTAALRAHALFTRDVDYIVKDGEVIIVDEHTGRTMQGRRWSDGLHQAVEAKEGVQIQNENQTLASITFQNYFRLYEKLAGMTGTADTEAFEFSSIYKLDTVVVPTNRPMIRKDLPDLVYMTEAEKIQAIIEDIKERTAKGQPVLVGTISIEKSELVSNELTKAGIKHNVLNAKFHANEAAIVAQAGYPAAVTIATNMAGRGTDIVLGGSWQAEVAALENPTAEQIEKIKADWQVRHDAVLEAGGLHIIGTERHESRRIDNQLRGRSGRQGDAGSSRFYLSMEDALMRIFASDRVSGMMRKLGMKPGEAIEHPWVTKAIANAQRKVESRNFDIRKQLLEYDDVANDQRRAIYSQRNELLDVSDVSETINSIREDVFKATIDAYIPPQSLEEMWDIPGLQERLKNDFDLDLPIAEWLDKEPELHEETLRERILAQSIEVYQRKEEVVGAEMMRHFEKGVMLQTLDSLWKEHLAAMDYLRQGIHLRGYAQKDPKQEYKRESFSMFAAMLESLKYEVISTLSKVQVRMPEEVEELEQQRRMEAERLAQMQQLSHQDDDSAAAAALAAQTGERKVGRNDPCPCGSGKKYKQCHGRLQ

SMILES	Percent Effect [1]	Percent Effect [2]	Percent Effect [3]	Percent Effect [4]	Percent Effect (Trypanosoma cruzi)	Percent Effect [5]	Percent Effect [6]	Percent Effect (Homo sapiens)	Percent Effect [7]	Percent Effect [8]	Percent Effect [9]
Cc1ccc(N2CCCC3(COCCN(c4nccs4)C3)C2)nn1 (stereo not drawn)	0.955%	0%	-4.27%	3.78%	1.79%	1.2%	11.7%	-6.58%	5.21%	3.7%	-1.92%
Cc1nc(C)n(C2CCCN(C(=O)c3ccc(N(C)C)nn3)C2)n1 (stereo not drawn)	-1.66%	-5.2%	4.94%	-6.86%	7.35%	-0.632%	6.06%	-42.5%	2.86%	0%	-16.9%
N#Cc1cccc(S(=O)(=O)NC(=O)COC2CCCC2)c1	-0.529%	26%	-4.75%	-1.76%	1.31%	1.07%	11.3%	0.622%	7.77%	21.9%	-7.26%
CC1CN(C(=O)CN(Cc2ccccc2Br)C2CC2)CCO1 (stereo not drawn)	-1.13%	0%	4.5%	0.479%	3.82%	-3.16%	-4.77%	13.8%	3.81%	7.06%	-7.55%
CCc1cccc(OCC(=O)N2CCCC(n3cncn3)C2)c1 (stereo not drawn)	-5.42%	13.5%	1.85%	-1.09%	-5.57%	2%	13%	14.3%	5.42%	11.1%	-4.63%
O=C(CCC1CCCO1)NS(=O)(=O)c1ccc(Cl)cc1 (stereo not drawn)	-3.22%	18.9%	-10.2%	0.394%	-4.81%	-2%	17.5%	16.7%	8.37%	18.5%	-1.63%
COCCN(C)C(=O)Nc1ccc2c(ccn2CCOC)c1	-6.84%	28.9%	-12.8%	0.86%	6.33%	-1.18%	-0.0959%	1.75%	4.25%	13%	-17.1%
CCn1cc2c(n1)CN(Cc1nccs1)CC2COCC1CC1 (stereo not drawn)	-2.47%	13.3%	8.82%	0.752%	-0.197%	3.03%	6.61%	0.895%	6.38%	11.5%	-4.67%
